# Measured values published in PubChem BioAssay AID602289 (National Center for Advancing Translational Sciences (NCATS), 2012).
# Among all 2,400 compounds or so, about 40 (2%) were called active. Inconclusive results (about 1%) are left out.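 How the source made its calls: active means inhibition at or above 60%; inconclusive means inhibition from 0% up to below 60%; inactive means no inhibition observed.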 The sample as a whole holds a higher share of actives than the screen did.
# Experiment: qHTS Assay for Small Molecule Inhibitors of Mitochondrial Division or Activators of Mitochondrial Fusion: Hit Validation in Malachite Green Assay;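 on inhibition: plate controls were DMSO wells with GTPase for no effect and protein-free buffer wells for full effect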
# Conditions: purified GTPase, malachite green phosphate release, A650; hits give high values
# Source text: The budding yeast S. cerevisiae is a powerful system to study mitochondrial fusion. Unlike other organisms, yeast cells without functional mitochondrial DNA (mtDNA) can be propagated and studied as long as they maintain a mitochondrial compartment and are provided with a fermentable carbon source. When mitochondrial fusion is blocked in yeast, mitochondrial tubules rapidly fragment and division continues unopposed. Under conditions where fusion is compromised in mammalian cells, nearly identical changes in mitochondrial structure have been observed. Thus, these findings indicate that steady state mitochondrial structure in cells is a characteristic and specific indicator of fusion activity. Mounting evidence has pointed to a connection between mitochondrial dynamics and apoptosis in mammalian cells. These studies indicate that in mammalian cells mitochondrial dynamics are more integrated into cellular processes than in yeast cells and have evolved not only to distribute the organelle but also to aid in the regulation of cellular homeostasis. Mitochondrial fusion proteins attenuate apoptosis by inhibiting the release of cytochrome c from mitochondria, in part by controlling cristae structures. Thus, small molecules that inhibit mitochondrial fusion may promote apoptosis and potentially act as novel chemotherapeutics and stimulation of apoptosis has become an attractive target of anti-cancer therapies. To identify inhibitors of mitochondrial division, we exploit the growth phenotypes of mitochondrial fusion-defective mutants. The temperature sensitive fusion alleles, such as fzo1-1 and mgm1-5, cause mitochondrial membranes to fragment in cells under non-permissive conditions and cells lose mtDNA, and are unable to grow in the presence of non-fermentable carbon source glycerol. Inhibiting mitochondrial division rescues growth. The hits were tested by the assay provider in a malachite green assay. NIH Chemical Genomics Center [NCGC] NIH Molecular Libraries Probe Production Centers Network [MLPCN] MLPCN Grant: MH081279 Assay Submitter (PI): Jodi M. Nunnari
# Malachite Green Reagent Malachite Green carbinol base- Aldrich 229105 Ammonium molybdate - Sigma A7302 For 100 mL Malachite Green reagent in 1N HCl 16 mL conc. HCL + 32 mL H20 = 48 mL 4N HCl 34 mg malachite green base into 40 mL 1N HCl (10 mL 4N HCl + 30 mL H20) 1 g ammonium molybdate in 15 mL 4N HCl Mix Solutions together. Bring up to […] with H2O. Filter using a 0.2 um tissue culture filter unit (has plastic bottle attached) store at 4 masculine C. (Avoid Glassware/Plastics washed in detergent. Mix solutions in 50 mL conical vials.) For 20 uL reaction volume 1.0 uL Test Drug or DMSO: Added first to each well […]: 25 mM Hepes/Pipes pH 7.0 (H/P) 2.0 uL: 50 mM MgCl2 (final 5mM) 2.32 uL: 1 M NaCl (with contributing protein salt, Final = 150mM) 13.4 uL per reaction. Can be mixed in larger volume (Mini Master Mix) 1.6 uL: Protein 7.5 uM or Protein Freezing Buffer. (Final = 0.6uM) After Protein Added to mini Master Mix, 15ul Total Master Mix added to each well with drug. 4 uL: 500 uM GTP (Final = 100uM), Dilute with 25 mM H/P, store on ice. 20 uL Total Volume Make Master Mix: (Calculate desired reactions and add a few for multi-channel pipetting volume). Multiply the number of desired reactions by 13.4 uL for total Mini Master volume. Multiply the number of desired reactions by 1.6 uL for total Protein volume. Mix, and keep on ice until added to wells. Add 15 uL of Master Mix to each reaction well, incubate with drug for 10 min. For Positive (No Drug) controls add 15 uL Master Mix to wells with only 1 uL DMSO. Make PFB (Protein Freezing Buffer) (no Protein) Master Mix. Multiply the number of desired reactions by 13.4 uL for total Mini Master volume. Multiply the number of desired reactions by 1.6 uL for total PFB volume. Mix, and keep on ice until added to wells Add 10 uL of PFBMaster Mix to each Phosphate Standards well, and 15 uL to each negative control well with DMSO. […]
row,Compound,inhibition
1,COc1ccc(NC(=O)CSCC(=O)N(C)Cc2ccc(Cl)c(Cl)c2)cc1,inactive
2,COc1cc2c(cc1NC(=O)CSc1nc3ccccc3[nH]1)oc1ccccc12,inactive
3,CCC1CCc2c(sc(NC(=O)c3ccoc3C)c2C(N)=O)C1 (stereo not drawn),inactive
4,Cc1c(C(=O)O)cccc1-c1ccc(/C=N/Nc2ccc(Br)cc2)o1,inactive
5,O=C(/C=C/c1ccccc1Cl)c1ccccc(=O)c1O,77.4% (active)
6,COc1ccc(Cl)cc1NC(=O)CN(C)C(=O)c1cc2c(F)cccc2s1,inactive
7,CC1CCc2[nH]c3ccc(C(=O)N4CCCC(C(F)(F)F)C4)cc3c2C1 (stereo not drawn),inactive
8,C/C(=N\NC(=O)COc1ccccc1-c1ccccc1)c1ccccn1,71.6% (active)
9,O=C(Nc1ccc(Cl)c(-c2nc3ccccc3[nH]2)c1)c1ccc2c(c1)OCO2,inactive
10,C=CCSc1nc(N)c(C#N)c(-c2ccc(C)cc2)c1C#N,inactive
11,Cc1nc(CS(=O)(=O)c2ccc(Cl)cc2)cc(Sc2ccccc2Cl)n1,inactive
12,Cc1cc(-c2ccc(C)c(S(=O)(=O)NCc3ccc(Br)cc3)c2)on1,inactive
13,O=C(Nc1ccc(O)c2c(=O)cc(-c3cccc(Cl)c3)oc12)c1ccccc1Cl,inactive
14,COc1ccc(N=Nc2nc(-c3ccccc3)c(-c3ccccc3)[nH]2)cc1,inactive
15,CC(C)n1c(C(=O)OCC(=O)NCc2ccc3c(c2)OCO3)cc2sccc21,inactive
16,COc1ccccc1/C=C/C(=O)c1ccc(NC(C)=O)cc1,inactive
17,CCc1ccccc1N(CC(=O)NCCc1ccccc1)C(=O)CCC(=O)Nc1ccccn1,inactive
18,O=C(O)c1ccccc1CSc1nc2ccccc2n1Cc1ccccc1C(=O)O,inactive
19,O=C(c1cc(S(=O)(=O)N2CCN(c3ccccc3)CC2)ccc1Cl)N1CCCCCCC1,inactive
20,COc1cccc(C(Nc2ccccn2)c2c(NC(=O)c3ccco3)sc(C)c2C)c1 (stereo not drawn),inactive
21,O=C(Nc1nc(-c2cccs2)cs1)c1cccc(S(=O)(=O)N2CCCCC2)c1,inactive
22,CC(CNc1nc2ccccc2n2cnnc12)c1ccccc1 (stereo not drawn),inactive
23,COc1ccc2ccccc2c1C(=O)/C=C\c1ccoc1,inactive
24,N#C/C(=C\c1cn[nH]c1-c1ccc(Cl)cc1)C(=O)NCc1ccccc1,inactive
25,CCNc1ccc(Br)cc(C(=O)/C=C/c2ccc(Cl)cc2)c1=O,100% (active)
26,Cc1cc2nc3s/c(=C/c4ccc(-c5ccccc5C(=O)O)o4)c(=O)n3c2cc1C,66.8% (active)
27,CN(C(=O)C(Cl)Cl)c1ccc(OC(=O)c2ccco2)cc1,inactive

row,Compound,inhibition
1,O=C(c1cn(Cc2ccccc2)nc1-c1ccc(Cl)cc1)N1CCN(c2ccccn2)CC1,inactive
2,O=C(NCC1(c2ccccc2)CCCC1)c1ccccc1Br,inactive
3,Clc1ccc(-c2nnc3sc(Cc4cccs4)nn23)cc1,inactive
4,Cn1c2ccccc2c2c(C(=O)N3CCN(c4ccccc4)CC3)cn(C3CCCC3)c(=O)c21,inactive
5,CC(Oc1cccc(Cl)c1)C(=O)Nc1nc(-c2ccccn2)cs1 (stereo not drawn),68.3% (active)
6,O=S(=O)(Nc1cccc2c1CCCC2)c1ccc(Cl)cc1,inactive
7,O=C(Nc1ccccc1O)c1c(O)c2c([nH]c1=O)CCCC2,inactive
8,CCCCc1cc(=O)oc2cc(OS(C)(=O)=O)ccc12,inactive
9,CS/C(=N\S(=O)(=O)c1cccs1)Nc1ccc(Br)cc1F,inactive
10,O=C(/C=C/c1ccco1)Nc1ccc2nn(-c3ccccc3)nc2c1,inactive
11,COc1ccc(-c2nnc(NC(=O)c3ccc(F)cc3)o2)cc1,63.4% (active)
12,CC1=C(C(=O)OCc2ccccc2)C(/C=C/c2ccccc2)NC(=S)N1 (stereo not drawn),inactive
13,O=c1c2cc(N3CCOCC3)ccc2[nH]c(=S)n1CCc1ccccc1,inactive
14,CCOC(=O)Nc1sc2c(c1C#N)CCC(C)C2 (stereo not drawn),inactive
15,CCOC(=O)c1n[nH]n2c1nc(=O)c1ccccc12,inactive
16,O=C(Oc1c(Cl)cc(Cl)c2cccnc12)c1ccco1,67.8% (active)
17,O=C1C=C(/C=C/C2C=CC=CC2)C[C@@H](c2ccc(Cl)cc2)C1 (stereo partly drawn),inactive
18,Cc1cc2c(cc1C)CSC(c1ccccc1O)SC2,inactive
19,O=c1c2ccccc2nc(/C=C/c2cccnc2)n1Cc1ccccc1,inactive
20,CCOC(=O)c1c(NC(=O)COc2ccccc2F)sc2c1CC(C)(C)NC2(C)C,inactive
21,COc1ccc(/C=C/C(=O)N2CCCc3ccccc32)c(OC)c1,inactive
22,COc1cccc(NC(=O)CN(C)C(=O)c2sc3cc(Cl)ccc3c2Cl)c1,inactive
23,COc1ccccc1N1CCN(C(=O)c2cc(=O)c3c(C)cc(C)cc3o2)CC1,inactive
24,CCOC(=O)c1c(NC(=O)C(C)OC(=O)C2=COCCO2)sc2c1CCCC2 (stereo not drawn),inactive
25,Cc1ccc(C)c(NC(=O)c2ccccc2Sc2ccc([N+](=O)[O-])cc2Cl)c1,inactive
26,CCc1ccccc1NC(=O)/C(C#N)=C/c1ccc(Sc2ccccc2)o1,inactive
